# Laboratory results: the supplement of paper PMC10338343
# ± gives the standard deviation. The full ranking holds about 8,200 sequences; the median of “pre-steady-state target cleavage rate” is about 0.024, and the highest 2% start at about 1.3. The sample holds the highest values, similar sequences and a random draw of the others, so the mix is not that of the screen.
# System: MIWI (PIWIL1) piRISC loaded with L1MC piRNA (30 nt)
# Test: pre-steady-state target cleavage rate (min^-1); MIWI and MILI are mouse PIWI proteins and EfPiwi is from a freshwater sponge; tags in brackets are library labels; higher = faster piRNA-guided slicing of the target
# Settings: guide: L1MC piRNA 5'p-UAACUAAAUACUAUGCAAGCUGUAGGUCCU
# Protocol: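 Cleave-'n-Seq: a library of target RNAs (target site embedded in constant flanks, ACAGCATTCCGCGTTAGTGATATCCG... 5' flank; DNA-blocked outside the site) at 0.1 nM was incubated with 1 nM active mouse MILI or MIWI piRISC (synthetic 5'-monophosphorylated piRNA guide) with or without 500 nM mouse GTSF1 at 33 °C for 1 min to 16 h. Uncleaved targets were sequenced and normalised to non-target controls, and the pooled three trials were fitted to a burst-and-steady-state model to give the pre-steady-state cleavage rate (min^-1; k3 is constrained to at most 1e-4). Sequence is the target site only; target names encode pairing extent (gX:gY) and contiguous / 1-mismatch / 2-mismatch / bulge geometry. Fits with R² ≤ 0 are excluded.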
# [1] = auxiliary factor: 500 nM mouse GTSF1
# [2] = auxiliary factor: none (no GTSF1)
Sequence,pre-steady-state target cleavage rate [1],pre-steady-state target cleavage rate [2]
UCCUGCUACAGCUUCCAUAGAAUUUAGUUA,0.0338 ± 0.013,–
UCCACGUACAGCUUGCAAAGUAUUUAGUUA,1.19 ± 0.054,0.0439 ± 0.009
AGGACCUACAGCUACGAUAGUAUUUAGUAA,0.153 ± 0.045,–
UCCUGGAUCAGCUUGCAUACUAUUUUCAAA,0.00597 ± 0.0043,–
UGGAGGAACAGCUUGCAUAGUAUUUAGUAA,0.754 ± 0.05,0.0519 ± 0.012
UCCUCCUACAGCUUGGAUAGUAUUUAGUUA,1.44 ± 0.045,0.0511 ± 0.0092
UGGACCAACAGCUAGCAUAGUAUUUAGUUA,1.36 ± 0.059,0.0347 ± 0.0073
UGGUACCUACAGCUUGCAUAGUAUUUAGUUA,0.945 ± 0.17,0.117 ± 0.034
UCCUGGAAACAGCUUGCAUAGUAUUUAGUUA,1.34 ± 0.051,0.0675 ± 0.012
AGGACCUACAGCAUGCUUAGUAUUUAGUUA,0.977 ± 0.058,0.0155 ± 0.0029
UGGACCUACAGCUUGCUUACUAUUUAGUUA,0.493 ± 0.031,0.0127 ± 0.0038
UCCUGGAUCAGCUUGCAUAGUAUUUAGUUU [g2:g22:cont:t1U],1.54 ± 0.089,0.0667 ± 0.016
UGGACCAUCAGCUUGCAUAGUAUUUAGUAA,1.05 ± 0.053,0.0577 ± 0.013
AGGACCUUCAGCUUGCAAAGUAUUUAGUUA,1.3 ± 0.051,0.0464 ± 0.0089
UGGACCUACAGCUUGCAUGGUAUUUAGUUA,1.38 ± 0.079,0.0478 ± 0.01
UCCUGGAUGAGCUUGCAUAGUAUUUUCUAA,0.222 ± 0.052,–
UCGACCUACAGCUUGGUUAGUAUUUAGAAA,0.224 ± 0.04,–
UCCUCCUACAGCUCUGCAUAGUAUUUAGUUA,1.03 ± 0.044,0.0182 ± 0.0041
UCCUGCUACAGCUUGCAUAGUAUUUAGUA,0.422 ± 0.071,0.00464 ± 0.0019
UCCUGGAACAGCUACCAUAGUAUUUAGUAA,0.0979 ± 0.017,–
AGGACCUACAGCAUGCAUAGUAUUUAGUUA,1.33 ± 0.06,0.073 ± 0.015

Sequence,pre-steady-state target cleavage rate [1],pre-steady-state target cleavage rate [2]
UCGACCAACAGCUUGCAUUGUAUUUAGUUA,0.973 ± 0.028,0.0383 ± 0.008
UCGACCUACAGCUUGCAUAGUAUUAGUUA,0.346 ± 0.053,–
UGGACCUACAGCUUGCAUACUAAUUAGUUA,0.154 ± 0.01,0.00958 ± 0.0024
UCCUGGUACAGCUUGCAUAGUAAUUAGAUA,0.209 ± 0.042,0.00778 ± 0.0021
UCGACCAACAGCUUGGAUAGUAUUUAGUUA,1.67 ± 0.045,0.0693 ± 0.011
AGGACACUACAGCUUGCAUAGUAUUUAGUUA,1.13 ± 0.083,0.0749 ± 0.011
UGGACCUACAGCUUGCAUAGUAUUUACUUA,0.24 ± 0.021,0.0361 ± 0.0058
UCCUGGAACAGCUUGCAUAGUAUUUAGUUA [g2:g23:cont:t1A],1.18 ± 0.034,0.0833 ± 0.014
UCGAGCUACAGCUUGCAUAGUAUUUAGUUA,1.41 ± 0.062,0.0832 ± 0.014
UCCACCUAGAGCUUGCAUAGUAUUUAGAUA,0.178 ± 0.032,0.00955 ± 0.0025
UCCUGCGACAGCUUGCAUAGUAUUUAGUUA,1.19 ± 0.06,0.0863 ± 0.017
UCCUCCUUCUGCUUGCAUAGUAUUUAGUUA,1.18 ± 0.038,0.0546 ± 0.0091
UCCACCUACAGCUUGCAUAGUAUUUAGGUA,0.3 ± 0.054,0.00404 ± 0.0029
UCCUGGAACAGCUUGCAUAGCUAUUUAGUUA,0.0102 ± 0.0047,–
UCGACCUACUGCUUGCAUACUAUUUAGUUA,0.345 ± 0.014,0.0294 ± 0.0065
UGGACCUAGAGCUUGCAUAGUAUUUAGAAA,0.296 ± 0.034,0.0101 ± 0.0034
UCGUCCUACAGCUUGCAUAGUAUUUAGUAA,0.82 ± 0.037,0.0372 ± 0.0076
UCCUCCAACAGCAUGCAUAGUAUUUAGUUA,1.11 ± 0.051,0.0217 ± 0.0039
UGGACCUACAGCUUGACAUAGUAUUUAGUUA,0.986 ± 0.1,0.00706 ± 0.0031
UCCUGCUACAGCUUGCUUAGUAUAUAGUUA,0.404 ± 0.038,0.0128 ± 0.0044
UCCUGGUACAGCAUGCAUAGUAAUUAGUUA,0.457 ± 0.054,0.0118 ± 0.0031

Sequence,pre-steady-state target cleavage rate [1],pre-steady-state target cleavage rate [2]
AGGACCUACGGCUUGCAUAGUAUUUAGUUA,1.27 ± 0.077,0.0872 ± 0.017
UCCUGGAUCAGCUUGCAUAGUAUUUAGCUA,0.0164 ± 0.0052,0.00651 ± 0.0022
UCCUCGUACAGCUUGCAUAGUUUUUAGUUA,0.478 ± 0.013,0.0475 ± 0.011
UCCUGGAUGUGCUUGCAUAGUGAUUUAGUUA,0.00393 ± 0.0038,–
UCCUCCUACAGCUUGGCAUAGUAUUUAGUUA,0.831 ± 0.11,0.0114 ± 0.0021
AGGACCUACAGCUUGCAUAGUAUUUAGUUUA,1.27 ± 0.067,0.11 ± 0.019
UCCUCCCACAGCUUGCAUAGUAUUUAGUUA,1.15 ± 0.04,0.0641 ± 0.012
UCGACCUACAGCUUGCAUAGUUAAUUCAAA,0.538 ± 0.15,–
UCGACCUAGAGCUUGGAUAGUAUUUAGUUA,1.25 ± 0.042,0.0475 ± 0.0077
UGGACCUACAGCUAGCAUAGUAUUUAGUUA,1.41 ± 0.074,0.0334 ± 0.0077
UCCACCUACAGCUUGGAUAGUAUUUAGUAA,0.747 ± 0.054,0.0244 ± 0.0052
UCCUGCUACAGCUAGCAUAGUAUUUUCAAA,0.0744 ± 0.023,–
UCGUCCUACAGCUUGCAUAGUAUUUAGUUA,1.42 ± 0.041,0.0638 ± 0.0093
AGGACCUACAGCUUGCAUUCUAUUUAGUAA,0.262 ± 0.057,0.00441 ± 0.0024
UCCUGGAACAGCUUGCGUAGUAUUUAGUUA,1.43 ± 0.087,0.0397 ± 0.0099
ACCUCCUACAGCUUGCAUAGUAUUUAGAAA,0.54 ± 0.061,0.00602 ± 0.0029
UGGACCUACAGCGUUGCAUAGUAUUUAGUUA,1.33 ± 0.11,0.0647 ± 0.013
UCCUGGUACUGCUUGCAUAGUAAUUAGUUA,0.313 ± 0.047,0.0127 ± 0.0034
AGGACCUACAGCUUGAUAGUAUUUAGUUA,1.21 ± 0.082,0.0133 ± 0.0041
